# Laboratory results as given in PubChem BioAssay (EPA / NIEHS).
# Where “and” joins values, the source holds several entries; their conditions need not be identical. Identical values can stand only once. Results filed as inconclusive are left out. Calls of active or inactive are those of the source. How the source made its calls, unless noted: active means hit-call score of the fitted dose curve at least 0.9, where 1 is the maximum; inactive means score below 0.9.
# Molecular target: human Thyroid Receptor alpha (THRa1), THRA (gene 7067) (UniProt P10827)
# Sequence (P10827 whole entry, looked up): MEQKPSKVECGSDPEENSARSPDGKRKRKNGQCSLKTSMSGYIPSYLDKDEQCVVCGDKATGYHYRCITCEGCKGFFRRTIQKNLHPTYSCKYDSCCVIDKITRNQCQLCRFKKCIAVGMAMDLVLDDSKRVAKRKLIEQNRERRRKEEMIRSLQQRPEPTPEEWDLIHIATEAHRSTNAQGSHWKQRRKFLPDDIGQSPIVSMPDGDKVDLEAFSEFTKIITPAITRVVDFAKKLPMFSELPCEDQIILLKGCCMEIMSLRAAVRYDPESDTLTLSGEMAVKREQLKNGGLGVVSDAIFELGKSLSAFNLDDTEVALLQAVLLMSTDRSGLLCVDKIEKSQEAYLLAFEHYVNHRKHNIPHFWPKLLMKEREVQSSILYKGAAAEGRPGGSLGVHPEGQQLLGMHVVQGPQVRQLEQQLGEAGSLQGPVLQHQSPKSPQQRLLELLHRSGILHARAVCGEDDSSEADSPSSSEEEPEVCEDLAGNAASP
# Assay: ATG_THRa1_TRANS: Attagene TRANS-FACTORIAL HepG2 Assay for human Thyroid Receptor alpha (THRa1) (AID 2283014; active means hit-call score of the fitted dose curve at least 0.9, where 1 is the maximum)
# Details: not given
# In short: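 HepG2 cells transiently transfected with chimeric NR-Gal4 and GAL4-UAS reporter units, dosed 24 h. Reporter mRNA quantified by RT-PCR, fluorescent labeling, HpaI digestion and capillary electrophoresis; gain-of-signal fit versus DMSO.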
# Sequence of E-selectin (Homo sapiens) (P16581 whole entry, looked up): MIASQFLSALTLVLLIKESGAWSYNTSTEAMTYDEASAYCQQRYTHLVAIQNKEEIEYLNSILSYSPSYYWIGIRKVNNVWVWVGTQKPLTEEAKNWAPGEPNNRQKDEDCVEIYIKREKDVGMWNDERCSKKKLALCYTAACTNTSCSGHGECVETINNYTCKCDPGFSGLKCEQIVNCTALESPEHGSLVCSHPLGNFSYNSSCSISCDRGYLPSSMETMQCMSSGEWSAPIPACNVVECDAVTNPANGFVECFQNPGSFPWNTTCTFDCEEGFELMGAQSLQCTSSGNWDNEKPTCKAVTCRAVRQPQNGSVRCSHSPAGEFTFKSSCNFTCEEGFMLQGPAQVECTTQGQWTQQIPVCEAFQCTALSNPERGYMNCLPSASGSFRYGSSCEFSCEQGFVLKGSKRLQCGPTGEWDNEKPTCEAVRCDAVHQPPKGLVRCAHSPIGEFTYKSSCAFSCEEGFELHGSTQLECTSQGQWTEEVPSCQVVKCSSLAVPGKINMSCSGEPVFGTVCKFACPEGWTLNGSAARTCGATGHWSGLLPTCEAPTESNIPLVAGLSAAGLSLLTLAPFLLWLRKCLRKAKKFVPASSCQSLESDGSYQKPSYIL
row,Structure (SMILES),outcome
1,OC1OCCOC1O (stereo not given),inactive
2,CCc1nccnc1C,inactive
3,c1cc(C(c2ccc(OCC3CO3)cc2)C(c2ccc(OCC3CO3)cc2)c2ccc(OCC3CO3)cc2)ccc1OCC1CO1 (stereo not given),inactive

# Read-out: E-selectin (Homo sapiens) (UniProt P16581)
# Assay: BSK_3C_Eselectin: BioMAP Diversity Plus: 3C Assay for Eselectin Biomarker Activity (AID 2283015);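 on outcome: cell surface E-selectin protein quantified by ELISA 24 h after dosing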
# Details: primary human endothelial cells (HUVEC); actives raise or lower the signal
# In short: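 Primary human umbilical vein endothelial cells (3C system), read 24 h after compound addition; E-selectin measured by ELISA. Bidirectional curve fitting against DMSO baseline; cytotoxicity by parallel SRB total-protein staining.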
Structure (SMILES),AC50,outcome
c1ccc2c(c1)ccc1ncccc12,16.4 µM (active),
CC1OC1C1CCC2(C)OC2C1 (stereo not given),,inactive
CCO[Si](C)(OCC)OCC,,inactive
CCOC(=O)c1ccccc1C(=C1C=C(Br)C(=O)C(Br)=C1)c1cc(Br)c(O)c(Br)c1,21 µM (active) and 19.9 µM (active),
CCCCC/C=C\C/C=C\CCCCCCCC(=O)OC,29.6 µM (active),
COc1ccc2nc(N)sc2c1,,inactive

# Read-out: Interleukin-1 alpha (IL1a), IL1A (gene 3552)
# Assay: BSK_BE3C_IL1a: BioMAP Diversity Plus: BE3C Assay for Interleukin-1 alpha (IL1a) Biomarker Activity (AID 2283016)
# Details: primary human bronchial epithelial cells; actives raise or lower the signal
# In short: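 Human primary bronchial epithelial cells, 24 h chemical exposure; IL-1a quantified by ELISA, fitted bidirectionally against DMSO. Cytotoxicity assessed in parallel by SRB total-protein staining at the time of measurement.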
Structure (SMILES),AC50,outcome
c1ccc2c(c1)ccc1ncccc12,20 µM (active),
CC1OC1C1CCC2(C)OC2C1 (stereo not given),,inactive
CCO[Si](C)(OCC)OCC,,inactive
CCOC(=O)c1ccccc1C(=C1C=C(Br)C(=O)C(Br)=C1)c1cc(Br)c(O)c(Br)c1,4.38 µM (active) and 4.46 µM (active),
CCCCC/C=C\C/C=C\CCCCCCCC(=O)OC,20 µM (active),
COc1ccc2nc(N)sc2c1,,inactive

# Read-out: Monocyte Chemoattractant Protein-1 (MCP1), CCL2 (gene 6347)
# Assay: BSK_3C_MCP1: BioMAP Diversity Plus: 3C Assay for Monocyte Chemoattractant Protein-1 (MCP1) Biomarker Activity (AID 2283017)
# Details: primary human endothelial cells (HUVEC); actives raise or lower the signal
# In short: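 Human umbilical vein endothelial cells (3C system) exposed to chemicals for 24 h; MCP-1 quantified by ELISA against the DMSO baseline with bidirectional fitting, and parallel SRB staining used to assess cytotoxicity.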
Structure (SMILES),AC50,outcome
c1ccc2c(c1)ccc1ncccc12,5.9 µM (active),
CC1OC1C1CCC2(C)OC2C1 (stereo not given),,inactive
CCO[Si](C)(OCC)OCC,,inactive
CCOC(=O)c1ccccc1C(=C1C=C(Br)C(=O)C(Br)=C1)c1cc(Br)c(O)c(Br)c1,21.6 µM (active) and 20.9 µM (active),
CCCCC/C=C\C/C=C\CCCCCCCC(=O)OC,34.4 µM (active),
COc1ccc2nc(N)sc2c1,,inactive

# Read-out: Monocyte Chemoattractant Protein-1 (MCP1), CCL2 (gene 6347)
# Assay: BSK_4H_MCP1: BioMAP Diversity Plus: 4H Assay for Monocyte Chemoattractant Protein-1 (MCP1) Biomarker Activity (AID 2283018)
# Details: primary human endothelial cells (HUVEC); actives raise or lower the signal
# In short: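 Human umbilical vein endothelial cells (4H system) exposed to chemicals for 24 h in 96-well format. MCP-1 measured by ELISA; bidirectional fitting against DMSO, with SRB total-protein staining in parallel cultures for cytotoxicity.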
Structure (SMILES),outcome,AC50
c1ccc2c(c1)ccc1ncccc12,inactive,
CC1OC1C1CCC2(C)OC2C1 (stereo not given),inactive,
CCO[Si](C)(OCC)OCC,inactive,
CCOC(=O)c1ccccc1C(=C1C=C(Br)C(=O)C(Br)=C1)c1cc(Br)c(O)c(Br)c1,,15.5 µM (active) and 13.5 µM (active)
CCCCC/C=C\C/C=C\CCCCCCCC(=O)OC,inactive,
COc1ccc2nc(N)sc2c1,inactive,

# Read-out: Human Leukocyte Antigen - DR isotype (HLADR), HLA-DRA (gene 3122)
# Assay: BSK_3C_HLADR: BioMAP Diversity Plus: 3C Assay for Human Leukocyte Antigen - DR isotype (HLADR) Biomarker Activity (AID 2283019);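 on outcome: ELISA of cell-surface HLA-DR on HUVEC 24 h after dosing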
# Details: primary human endothelial cells (HUVEC); actives raise or lower the signal
# In short: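 HUVEC monoculture, HLA-DR measured by ELISA 24 h after chemical dosing. Fitted bidirectionally against DMSO baseline; parallel SRB staining assessed cytotoxicity, with 3C proliferation read by SRB at 48 h.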
Structure (SMILES),AC50,outcome
c1ccc2c(c1)ccc1ncccc12,20 µM (active),
CC1OC1C1CCC2(C)OC2C1 (stereo not given),,inactive
CCO[Si](C)(OCC)OCC,,inactive
CCOC(=O)c1ccccc1C(=C1C=C(Br)C(=O)C(Br)=C1)c1cc(Br)c(O)c(Br)c1,19.5 µM (active) and 16 µM (active),
CCCCC/C=C\C/C=C\CCCCCCCC(=O)OC,28.7 µM (active),
COc1ccc2nc(N)sc2c1,,inactive

# Read-out: Interleukin-8 (IL8), CXCL8 (gene 3576)
# Assay: BSK_3C_IL8: BioMAP Diversity Plus: 3C Assay for Interleukin-8 (IL8) Biomarker Activity (AID 2283020)
# Details: primary human endothelial cells (HUVEC); actives raise or lower the signal
# In short: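 Primary human umbilical vein endothelial cells were dosed for 24 h. IL-8 was quantified by ELISA and fitted bidirectionally against DMSO. Cytotoxicity was assessed in parallel cultures by SRB staining at 560 nm.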
Structure (SMILES),outcome,AC50
c1ccc2c(c1)ccc1ncccc12,inactive,
CC1OC1C1CCC2(C)OC2C1 (stereo not given),inactive,
CCO[Si](C)(OCC)OCC,inactive,
CCOC(=O)c1ccccc1C(=C1C=C(Br)C(=O)C(Br)=C1)c1cc(Br)c(O)c(Br)c1,,20.2 µM (active) and 21.7 µM (active)
CCCCC/C=C\C/C=C\CCCCCCCC(=O)OC,inactive,
COc1ccc2nc(N)sc2c1,inactive,

# Read-out: Monokine induced gamma interferon (MIG), CXCL9 (gene 4283)
# Assay: BSK_3C_MIG: BioMAP Diversity Plus: 3C Assay for Monokine induced gamma interferon (MIG) Biomarker Activity (AID 2283021);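 on AC50: MIG protein level measured by immunoassay in the treated endothelial cultures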
# Details: primary human endothelial cells (HUVEC); actives raise or lower the signal
# In short: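 HUVEC primary endothelial cultures dosed with chemical; MIG quantified by ELISA at 24 h. Data fitted bidirectionally against DMSO control, with parallel SRB total-protein staining for cytotoxicity.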
Structure (SMILES),outcome,AC50
c1ccc2c(c1)ccc1ncccc12,inactive,
CC1OC1C1CCC2(C)OC2C1 (stereo not given),inactive,
CCO[Si](C)(OCC)OCC,inactive,
CCOC(=O)c1ccccc1C(=C1C=C(Br)C(=O)C(Br)=C1)c1cc(Br)c(O)c(Br)c1,,23.6 µM (active) and 21.7 µM (active)
CCCCC/C=C\C/C=C\CCCCCCCC(=O)OC,,31.4 µM (active)
COc1ccc2nc(N)sc2c1,inactive,

# Molecular target: human Vitamin D Receptor (VDR), VDR (gene 7421) (UniProt P11473)
# Sequence (P11473 whole entry, looked up): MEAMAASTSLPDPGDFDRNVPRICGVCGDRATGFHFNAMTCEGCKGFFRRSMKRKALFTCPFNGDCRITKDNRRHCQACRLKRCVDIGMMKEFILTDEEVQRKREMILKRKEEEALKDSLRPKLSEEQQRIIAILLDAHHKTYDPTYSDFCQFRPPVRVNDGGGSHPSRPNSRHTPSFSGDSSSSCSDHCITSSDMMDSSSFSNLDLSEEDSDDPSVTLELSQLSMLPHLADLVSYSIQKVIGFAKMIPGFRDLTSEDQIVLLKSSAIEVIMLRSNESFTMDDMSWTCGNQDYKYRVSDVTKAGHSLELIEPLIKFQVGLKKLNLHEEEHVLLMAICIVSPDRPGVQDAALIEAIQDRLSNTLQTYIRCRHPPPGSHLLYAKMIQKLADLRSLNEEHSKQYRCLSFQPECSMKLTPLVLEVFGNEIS
# Assay: ATG_VDR_TRANS: Attagene TRANS-FACTORIAL HepG2 Assay for human Vitamin D Receptor (VDR) (AID 2283022; active means hit-call score of the fitted dose curve at least 0.9, where 1 is the maximum)
# Details: not given
# In short: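 HepG2 cells were transiently transfected with GAL4-UAS reporter units and a chimeric VDR-Gal4 construct, then dosed for 24 hours. Reporter mRNA was quantified by RT-PCR, fluorescent labeling, HpaI digestion and capillary electrophoresis; gain of signal analysed vs DMSO.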
row,Structure (SMILES),outcome
1,OC1OCCOC1O (stereo not given),inactive
2,CC/C=C\C/C=C\C/C=C\CCCCCCCC(=O)O,inactive
3,O=Cc1ccc(CO)o1,inactive
4,O=c1n(CCO)c(=O)n(CCO)c(=O)n1CCO,inactive
5,CC(C)c1ccc2c(c1)CC[C@H]1[C@](C)(CN)CCC[C@]21C,inactive
6,CCCNC(=O)NS(=O)(=O)c1ccc(Cl)cc1,inactive
7,C[Si](C)(CCCN)O[Si](C)(C)CCCN,inactive
8,COCCOCCOCCOCCOC,inactive
9,c1ccc(CNCc2ccccc2)cc1,inactive
10,NC(CO)(CO)CO,inactive
11,CCCCCCCCCCCCCOP(=O)(O)O,inactive
12,O=C(C(Cl)Cl)N1CCOC12CCCCC2,inactive
13,CC1(C)S[C@@H]2[C@H](NC(=O)COc3ccccc3)C(=O)N2[C@H]1C(=O)O,inactive
14,CCc1nccnc1C,inactive
15,CC(=O)OCc1ccco1,inactive
16,O=C(Oc1ccccc1)c1ccc2ccccc2c1O,inactive
17,O=C(/C=C/C=C/c1ccc2c(c1)OCO2)N1CCCCC1,inactive
18,C=CC(=O)OCCOC1C2CCC1C1CC=CC12 (stereo not given),inactive
19,c1cc(C(c2ccc(OCC3CO3)cc2)C(c2ccc(OCC3CO3)cc2)c2ccc(OCC3CO3)cc2)ccc1OCC1CO1 (stereo not given),inactive
20,CC(=O)OCC(C)OC(C)=O (stereo not given),inactive
21,C=C(C)C(=O)OCCO,inactive
22,CCCCCCOc1cc(C)c(O)c(C)c1C,inactive
23,CC(=O)Oc1ccc(C(C)=O)cc1,inactive
24,CCC(C)C=O (stereo not given),inactive
25,CCOC(F)(F)C(F)(F)C(F)(F)C(F)(F)F,inactive
26,Nc1ccc2cc3ccccc3cc2c1,inactive
27,CCCCC(CC)CCC(CC(C)C)OS(=O)(=O)O (stereo not given),inactive
28,Cc1ccc([N+](=O)[O-])cc1S(=O)(=O)O,inactive
29,COc1ccc(C(Cl)=C(c2ccc(OC)cc2)c2ccc(OC)cc2)cc1,inactive
30,C=CC(C)(C)C,inactive
